Laboratory results reported in PubChem BioAssay AID1851 (National Center for Advancing Translational Sciences (NCATS), 2009).
Where “and” joins values, the source holds several entries; their conditions need not be identical. Equal values may be shown once. Hit rate of the full screen: of about 16,000 compounds, about 5,700 (36%) were called active. Inconclusive results (about 24%) are left out. Some of the results follow. Values without a mark were called inactive. Calls come from the whole dose curve; as a rule, active = well fitted curve in the direction sought with a large enough effect; inconclusive = small, poorly fitted or top-dose-only effect, or effect the other way; inactive = no such curve, though single readings can be large or run the other way.
% is set by controls: 0 for no effect and ±100 for the full control effect.

These compounds were tested against Cytochrome P450 1A2 (Homo sapiens) (UniProt P05177) (assay: Cytochrome panel assay with activity outcomes). Details: recombinant CYP, pro-luciferin dealkylation, luminescence, p450-cyp1a2; series mostly up to 57.1 µM.
Chain of Cytochrome P450 1A2 (Homo sapiens) (P05177 whole entry, looked up): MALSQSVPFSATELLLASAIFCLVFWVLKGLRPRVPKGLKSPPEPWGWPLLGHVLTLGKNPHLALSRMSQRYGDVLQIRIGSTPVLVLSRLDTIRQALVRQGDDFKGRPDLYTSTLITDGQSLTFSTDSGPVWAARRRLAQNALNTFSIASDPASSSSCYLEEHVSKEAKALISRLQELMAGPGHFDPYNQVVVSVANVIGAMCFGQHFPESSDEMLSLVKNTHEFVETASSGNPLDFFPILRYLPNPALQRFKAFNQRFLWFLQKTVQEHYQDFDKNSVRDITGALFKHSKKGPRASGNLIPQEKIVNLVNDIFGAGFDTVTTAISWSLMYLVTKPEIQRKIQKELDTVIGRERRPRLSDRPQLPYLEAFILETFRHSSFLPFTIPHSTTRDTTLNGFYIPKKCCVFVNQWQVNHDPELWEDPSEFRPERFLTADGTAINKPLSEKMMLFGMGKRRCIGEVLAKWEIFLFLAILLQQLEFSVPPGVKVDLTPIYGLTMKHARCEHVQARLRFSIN
With `CCCn1c(-c2cccs2)nc2nc3ccccc3nc21` the AC50 was 1.78 µM (active).
In the case of `CCN(CC)Cc1c(O)ccc2c(=O)c(Oc3ccccc3OC)coc12`, the AC50 is reported as “inactive”.
`Cc1c(Cl)c([N+](=O)[O-])nn1Cc1ccc(C(=O)N/N=C\c2cc(Cl)ccc2O)o1` was tested, and the AC50 was 1.58 µM (active).
`CC(C)Oc1ccc(C2CC(=O)NC3=C2C(=O)CCC3)cc1` (stereo unspecified) was tested, and the AC50 was “inactive”.
For `COC(=O)CSc1nc(C)cc(C(F)(F)F)c1C#N`, the AC50 was 2 µM (active).
In the case of `CCOc1c2ccc(C(=O)NCCCCc3ccccc3)cc2nn1C`, the AC50 is reported as 2.51 µM (active).
In the case of `CCOC(=O)c1cn(-c2nc(-c3ccc(Cl)cc3)cs2)c2c(F)c(N3CC(C)OC(C)C3)c(F)cc2c1=O` (stereo unspecified), the AC50 is reported as “inactive”.
In the case of `Oc1cccnc1CN1CCCCC1`, the activity, negative = inhibition is reported as -14.4% [at 11.4 µM].
In the case of `NS(=O)(=O)c1ccc(NS(=O)(=O)c2ccc(NC(=O)c3ccc(-c4ccccc4)cc3)cc2)cc1`, the AC50 is reported as “inactive”.
For `CCCN(CCC)S(=O)(=O)c1ccc(C(=O)O)cc1`, the AC50 was “inactive”.
For `CCOc1cccc2cc(C(N)=O)c(=NCc3ccccc3)oc12`, the AC50 was 2.24 µM (active).
In the case of `O=C(O)c1ccc2c(c1)C(=O)N(C(Cc1ccc(O)cc1)C(=O)O)C2=O` (stereo unspecified), the AC50 is reported as “inactive”.
With `O=C1CC[C@H](N2C(=O)c3ccccc3C2=O)C(=O)N1` the activity, negative = inhibition was -5.92% [at 25.6 µM].
For `CCCCC[C@H](O)c1cccc(OCc2ccc3ccccc3n2)c1`, the AC50 was 0.794 µM (active).
In the case of `O=C(OCc1nc2ccccc2[nH]1)C12CC3CC(CC(C3)C1)C2`, the AC50 is reported as 22.4 µM (active).
`CSCC[C@@H]1NC(=O)C/C=C\[C@@H](C)COC(=O)[C@@H](C)COC1=O` gave an activity, negative = inhibition of 4.43% [at 11.4 µM].
With `CN1CCN(C2CC(=O)N(Cc3ccc(N4CCCC4=O)cc3)C2=O)CC1` (stereo unspecified) the AC50 was “inactive”.
For `O=C(Cc1cccc2ccccc12)N/N=C/c1ccc(Sc2nc3ccccc3s2)o1`, the AC50 was “inactive”.
In the case of `Cc1ccc2c(c1)N(CC(=O)NC1CCCc3ccccc31)C(=O)CO2` (stereo unspecified), the AC50 is reported as “inactive”.
For `COc1ccc(C(=O)NC2(C(F)(F)F)C(=O)Nc3c2c(=O)[nH]c(=O)n3CCc2ccc(OC)c(OC)c2)cc1` (stereo unspecified), the AC50 was “inactive”.
In the case of `CC(C)c1ccccc1-n1c(SCC(=O)N2CCN(c3ccccc3)CC2)nnc1-c1cccnc1`, the AC50 is reported as “inactive”.
`COc1cc(-c2nc3ccccn3c2/N=C/c2ccccc2)ccc1O` was tested, and the AC50 was 3.16 µM (active).
In the case of `COCCn1c(=O)c(-c2cn(C)c3ccccc23)nc2cnc(OCc3ccccc3)nc21`, the AC50 is reported as 5.01 µM (active).
For `CC(C)CC(=O)N[C@H](C(=O)N[C@H](C(=O)N[C@@H](CC(C)C)[C@H](O)CC(=O)N[C@@H](C)C(=O)N[C@@H](CC(C)C)[C@H](O)CC(=O)O)C(C)C)C(C)C`, the AC50 was “inactive”.
In the case of `COC(=O)c1ccc(NC(=O)c2ccccc2NS(=O)(=O)c2ccccc2)cc1`, the AC50 is reported as “inactive”.
With `Nc1nc2ncc(CNc3ccc(C(=O)N[C@@H](CCC(=O)O)C(=O)O)cc3)nc2c(=O)[nH]1` the AC50 was “inactive”.
With `CCCCCn1c(CN2CCCCC2C)nc2c1c(=O)n(C)c(=O)n2C` (stereo unspecified) the AC50 was “inactive”.
For `CN1CCN(c2ncc3nc(CCc4ccccc4)c(=O)n(Cc4cccs4)c3n2)CC1`, the AC50 was 15.8 µM (active).
In the case of `Cc1ccc(C(=O)NNC(=O)CSc2nnc(-c3ccncc3)n2-c2ccc(C)cc2)cc1`, the AC50 is reported as “inactive”.
For `O=C(OC[C@@H](O)CO)c1ccccc1Nc1ccnc2cc(Cl)ccc12`, the AC50 was 5.01 µM (active).
For `O=C(NCc1ccccc1Cl)c1ccc2c(=O)n(CCCN3CCCC3=O)c(=S)[nH]c2c1`, the AC50 was “inactive”.
For `CC1(C)CCCN(C(=O)N2c3ccccc3Sc3ccccc32)C1`, the AC50 was “inactive”.
With `O=S(=O)(O)c1nc2ccccc2n1Cc1ccccc1` the AC50 was “inactive”.
`O=c1c(-c2ccc(O)cc2)coc2cc(O)ccc12` was tested, and the AC50 was 15.8 µM (active).
In the case of `CN(Cc1ccco1)c1ncnc2ccc(-c3ccccc3C#N)cc12`, the AC50 is reported as 1 µM (active).
For `CC(=O)Nc1ccc(-c2cc(-c3ccc(NC(C)=O)cc3)nc(-c3ccccc3)n2)cc1`, the AC50 was “inactive”.
With `CCOC(=O)N1N=C(c2ccccc2)CC1(O)C(F)(F)F` (stereo unspecified) the AC50 was 15.8 µM (active).
`CC(C)C(=O)N[C@H]1CCCN1C(=O)/C=C\c1ccccc1` showed an activity, negative = inhibition of 1.37% [at 11.4 µM].
For `Cc1cc(NC(=O)CSc2nc3ccsc3c(=O)n2CCCCC(=O)O)no1`, the AC50 was “inactive”.
With `CCCOc1ccc(C(=O)NNC(=S)NC(=O)CC)cc1` the AC50 was “inactive”.
In the case of `Cc1noc(C)c1-c1nc(NC2CCNCC2)c2ccccc2n1`, the AC50 is reported as 5.01 µM (active).
`Cc1ccc(O)c(-c2cc(C(F)(F)C(F)F)nc(-c3ccccc3)n2)c1` was tested, and the AC50 was 2.82 µM (active).
`NC(=O)CC(c1ccccc1)c1ccco1` (stereo unspecified) was tested, and the AC50 was “inactive”.
In the case of `O=C(Nc1ccc(N2CCCCC2)cc1)c1cncc(Br)c1`, the AC50 is reported as 4.47 µM (active).
For `COc1cccc(C(=O)N(Cc2ccccc2)Cc2cc3cc4c(cc3[nH]c2=O)OCCO4)c1`, the AC50 was 14.1 µM (active).
In the case of `Nc1ccc(S(=O)(=O)Nc2ncccn2)cc1`, the AC50 is reported as “inactive”.
In the case of `Cc1ccc(N(C(=O)c2csnn2)C(C(=O)NC(C)(C)C)c2cccs2)cc1` (stereo unspecified), the AC50 is reported as “inactive”.
In the case of `Cc1cccc(N(CC(=O)NCCSCc2ccco2)S(=O)(=O)c2ccccc2)c1`, the AC50 is reported as “inactive”.
`COCCn1c(=O)c(CCc2ccccc2)nc2cnc(N(C)C)nc21` was tested, and the AC50 was 1.26 µM (active).
For `CC(=O)Nc1ccc(S(=O)(=O)NCC2CCC(C(=O)N3CCN(c4ccccn4)CC3)CC2)cc1` (stereo unspecified), the AC50 was “inactive”.
`O=C1SC(c2ccccc2)=C/C1=C\N1CCCCC1` was tested, and the AC50 was 1 µM (active).
With `c1ccc([C@@H]2CN3CCSC3=N2)cc1` the AC50 was “inactive”.
In the case of `O=C(c1ccco1)N1CCC[C@@]2(CCN(c3cccc(-c4ccccc4)c3)C2)C1`, the AC50 is reported as 15.8 µM (active).
In the case of `Cn1c([N+](=O)[O-])cnc1COC(N)=O`, the AC50 is reported as “inactive”.
In the case of `O=C1[C@H]2[C@H]3[C@H](O)[C@H](O)C/C(=N/OCc4ccccc4)[C@@H]3CC[C@@H]2C(=O)N1Cc1ccc2c(c1)OCO2`, the activity, negative = inhibition is reported as -8.98% [at 11.4 µM].
For `COc1ccc([N+](=O)[O-])cc1NC1C2CC3CC(C2)CC1C3` (stereo unspecified), the AC50 was “inactive”.
For `CCCS(=O)(=O)N1CCCC(C(=O)NCCN(C)Cc2ccccc2)C1` (stereo unspecified), the AC50 was “inactive”.
`CCNS(=O)(=O)c1ccc(NS(C)(=O)=O)cc1` was tested, and the AC50 was “inactive”.
In the case of `COc1ccc(CNc2ncnc3ccc(-c4ccccc4OC)cc23)c(OC)c1`, the AC50 is reported as 3.16 µM (active).
With `C[C@@](N)(C(=O)O)c1ccc(C(=O)O)cc1` the AC50 was “inactive”.
For `N#Cc1ccccc1NC(=O)Nc1cccs1`, the AC50 was 7.08 µM (active).
For `COCC(=O)N1CCC2(CCCN(Cc3nccs3)C2)CC1`, the AC50 was “inactive”.
With `COC(=O)C/C=C\[C@@H](C)[C@@H](/C=N\O[C@@H](C)c1cn([C@H](CO)Cc2ccccc2)nn1)NS(=O)(=O)c1ccc(C)cc1` the activity, negative = inhibition was -0.854% [at 11.4 µM] and -7.61% [at 11.4 µM].
For `Cc1cccc(CNc2cc(-c3cccc(NS(C)(=O)=O)c3)ncn2)c1`, the AC50 was 10 µM (active).
`O=C1CCCN1c1ccc(S(=O)(=O)Oc2cccc(Cl)c2)cc1[N+](=O)[O-]` was tested, and the AC50 was 15.8 µM (active).
`COc1ccc(CNc2ncncc2-c2ccccc2CN(C)C)c(OC)c1` was tested, and the AC50 was 15.8 µM (active).
